In PubChem BioAssay AID1347420 (Sanford-Burnham Center for Chemical Genomics, 2020) one finds inhibition data, which are given here for 91 molecules.

Structures are written as SMILES. Hit rate of the full screen: of about 1,300 compounds, about 980 (75%) were called active. About 4% were inconclusive and are not listed. The list shows a part of the results. Values without a mark were called inactive.

Sulfhydryl oxidase 1 (Homo sapiens), sequence (O00391 whole entry, looked up): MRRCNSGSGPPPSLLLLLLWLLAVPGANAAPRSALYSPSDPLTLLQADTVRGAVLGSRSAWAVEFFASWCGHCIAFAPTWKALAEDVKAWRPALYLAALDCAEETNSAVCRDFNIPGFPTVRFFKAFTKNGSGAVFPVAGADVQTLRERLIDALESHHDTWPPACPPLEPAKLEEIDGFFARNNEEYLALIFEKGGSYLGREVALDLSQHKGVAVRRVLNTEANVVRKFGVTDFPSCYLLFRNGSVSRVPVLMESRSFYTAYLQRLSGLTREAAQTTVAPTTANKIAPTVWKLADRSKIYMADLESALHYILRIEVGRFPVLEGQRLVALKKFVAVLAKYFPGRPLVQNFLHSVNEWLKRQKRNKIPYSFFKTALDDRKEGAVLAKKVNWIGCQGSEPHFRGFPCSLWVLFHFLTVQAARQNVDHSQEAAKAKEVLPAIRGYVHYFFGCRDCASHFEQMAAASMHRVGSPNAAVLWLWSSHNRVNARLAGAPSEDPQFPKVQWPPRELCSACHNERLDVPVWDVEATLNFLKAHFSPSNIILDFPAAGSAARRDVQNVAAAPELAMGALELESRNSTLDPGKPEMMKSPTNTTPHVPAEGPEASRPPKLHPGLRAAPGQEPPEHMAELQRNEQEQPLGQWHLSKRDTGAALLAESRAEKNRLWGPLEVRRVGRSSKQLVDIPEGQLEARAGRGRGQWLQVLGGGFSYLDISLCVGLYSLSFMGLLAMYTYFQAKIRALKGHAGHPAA

The assay addresses Sulfhydryl oxidase 1 (Homo sapiens) (UniProt O00391). In words: QSOX1 enzyme inhibitors, primary screen, biochemical, HyperBlu H2O2 luminescence, HTS (AID 1347420). Note: values above 100% were filed as inconclusive. Conditions: recombinant QSOX1, HyperBlu H2O2 luminescence; at 12.5 µM; active compounds read high; active = any value above zero.
Broadly, the inhibition is the drop in the measured response relative to a control, in per cent. Regarding `CC(=O)N[C@@H](CS)C(=O)O`, the inhibition is 43.1% (active).
For `NC(=O)CC[C@H](N)C(=O)O`, the inhibition is 1.7% (active).
Consider `CCc1c(C)[nH]c2c1C(=O)C(CN1CCOCC1)CC2` (stereo unspecified), for which the inhibition was 17.7% (active).
Under `CN(C)CCOC(C)(c1ccccc1)c1ccccn1` (stereo unspecified) stands 6.5% (active); under `CC1(C)CCC(NC(=O)[C@@H](N)CCC(=O)O)CC1`, 8.5% (active).
Consider `O=[N+]([O-])c1cccc2c(Br)[nH]nc12`, for which the inhibition was 47.4% (active).
In the case of `NC1(C(=O)O)CCCCC1`, the inhibition is 12.2% (active).
Consider `O=C(O)c1cc2cc(Cc3cccnc3)ccc2o1`, for which the inhibition was 12.1% (active).
To `Oc1ccc(O)cc1` belongs 14.7% (active).
To `NS(=O)(=O)c1cc2c(cc1Cl)NC=NS2(=O)=O` belongs 4.3% (active); to `Nc1nc(Nc2ccccc2)nc2c1ncn2[C@@H]1O[C@H](CO)[C@H](O)C1O` (stereo partly specified), 8.8% (active); to `N[C@@H](Cc1c[nH]c2ccc(O)cc12)C(=O)O`, 45.4% (active).
`O=C1N=C(O)C(c2ccccc2)(c2ccccc2)N1`: the inhibition was -13.4%.
For `C=Cc1c(C)c2cc3[nH]c(cc4nc(cc5nc(cc1[nH]2)C(C)=C5CCC(=O)O)C(CCC(=O)O)=C4C)c(C)c3C=C`, the inhibition is 29.8% (active).
For the molecule `NC(Cc1cccc(-c2ccccc2CP(=O)(O)O)c1)C(=O)O` (stereo unspecified), the inhibition is 5.3% (active).
As for `CCO/C([O-])=N/c1c[n+](N2CCOCC2)no1`, the inhibition was -0.8%.
Under `CCn1c(=O)[nH]c2cc(Cl)c(Cl)cc21` stands 20.4% (active); under `CNCCc1cnc(CCC(c2ccccc2)c2ccccc2)[nH]1`, 14.6% (active); under `CC(C)COC(=O)OCN1C(=O)CN(CCN2CC(=O)N(COC(=O)OCC(C)C)C(=O)C2)CC1=O`, 12.5% (active).
As to `O=C(O)CNC(=O)C(CS)Cc1ccccc1` (stereo unspecified), the inhibition was 3.5% (active).
In the case of `C[C@@H]1C(=O)NC2=Nc3cccc(Cl)c3CN21`, the inhibition was 3.4% (active).
For the molecule `CC1=C(CC(=O)O)c2cc(F)ccc2/C1=C\c1ccc(S(C)(=O)=O)cc1`, the inhibition was 13.7% (active).
Turning to `CCOC(=O)C1=C(C)NC(C)=C(C(=O)OC)C1c1cccc(Cl)c1Cl` (stereo unspecified), the inhibition is 6.3% (active).
Regarding `N[C@@H](CCC(=O)N[C@H](CSN=O)C(=O)NCC(=O)O)C(=O)O`, the inhibition is 15.7% (active).
`CCCNC(=O)NS(=O)(=O)c1ccc(Cl)cc1`: the inhibition was 0.5% (active).
In the case of `Cc1nc2ccccn2c(=O)c1CCN1CCC(C(=O)c2ccc(F)cc2)CC1`, the inhibition was 5.5% (active).
Under `CO/N=C(\C(=O)N[C@@H]1C(=O)N2C(C(=O)O)=C(COC(C)=O)CS[C@H]12)c1csc(N)n1` stands 26.2% (active); under `CNC(=O)Oc1ccc2c(c1)[C@]1(C)CCN(C)[C@@H]1N2C`, 17.7% (active); under `NNCCc1ccccc1`, 9.9% (active).
Turning to `CC(C)Cn1c(=O)n(C)c(=O)c2[nH]cnc21`, the inhibition was -4.6%.
Under `COc1ccc(/C=C/C(=O)Nc2ccccc2C(=O)O)cc1OC` stands 4.9% (active); under `CC(N)=NCCCC[C@@H](N)C(=O)O`, 5% (active); under `CCCCCCCC/C=C\CCCCCCCC(=O)NCCc1ccc(O)c(O)c1`, 1.1% (active).
`COc1ccc(CCN(C)CCc2ccc(OC)c(OC)c2)cc1OC`: the inhibition is 8% (active).
To `NC(C(=O)N[C@@H]1C(=O)N2C(C(=O)O)=C(Cl)CS[C@H]12)c1ccccc1` (stereo partly specified) belongs 23.8% (active).
Take `c1ccc2c(c1)CCCC2C1=NCCN1` (stereo unspecified): the inhibition is 7.7% (active).
Regarding `CN1CCN(C2=Nc3ccccc3Oc3ccc(Cl)cc32)CC1`, the inhibition is -12.8%.
In the case of `N=C(N)SCCc1cnc[nH]1`, the inhibition is -0.5%.
Turning to `CN1CCc2cccc3c2C1Cc1ccc(O)c(O)c1-3` (stereo unspecified), the inhibition is 73.2% (active).
On to `Cc1nc2sccn2c(=O)c1CCN1CCC(=C(c2ccccc2)c2ccc(F)cc2)CC1`, for which the inhibition was 2.9% (active).
To `CCCCCCCCCCCCCCCC(=O)NCCO` belongs 8.6% (active); to `CN[C@H](CC(=O)O)C(=O)O`, 15.9% (active).
Under `O=C1NCN(c2ccccc2)C12CCN(CCCC(c1ccc(F)cc1)c1ccc(F)cc1)CC2` stands 9.4% (active); under `O=C(O)CCC/C=C\C[C@@H]1[C@@H](/C=C/[C@H](O)C2Cc3ccccc3C2)[C@@H](F)C[C@@H]1O`, -13.7%; under `CCCCCCCCCCCCCCSCC(=O)O`, 9.4% (active).
In the case of `Cc1cc2c(C(C)C)c(O)c(O)c(C=O)c2c(O)c1-c1c(C)cc2c(C(C)C)c(O)c(O)c(C=O)c2c1O`, the inhibition is 74.3% (active).
To `Nc1ncnc2c1ncn2[C@@H]1O[C@H](CO)[C@H](O)C1O` (stereo partly specified) belongs 13.8% (active); to `O=C1c2ccccc2-c2n[nH]c3cccc1c23`, -5.6%; to `NC(=O)c1ncn([C@@H]2O[C@H](CO)[C@@H](O)[C@H]2O)n1`, 6.1% (active).
With `Nc1ncnc2c1c(-c1ccc(Oc3ccccc3)cc1)cn2C1CCCC1`, the inhibition was 7.6% (active).
With `CCCCN1CCC(n2c(=O)[nH]c3ccccc32)CC1`, the inhibition was 16.3% (active).
Turning to `Cc1nc2c([nH]1)c(=O)n(C)c(=O)n2Cc1ccco1`, the inhibition was 10.1% (active).
In the case of `CC/C(=C(\c1ccccc1)c1ccc(OCCN(C)C)cc1)c1ccccc1`, the inhibition was -2.1%.
With `OC(CCN1CCCCC1)(c1ccccc1)C1CCCCC1` (stereo unspecified), the inhibition was -1.3%.
Under `COc1ccc(C(=O)NCc2cccnc2)cc1C(=O)NCc1cccnc1` stands 1.3% (active); under `N[C@H]1CONC1=O`, 3.7% (active).
Under `CCCCCCCCCCCCCCC[C@H](O)[C@H](N)CO` stands 18.5% (active).
Turning to `CCCC(C(=O)OCCN(CC)CC)(c1ccccc1)c1ccccc1`, the inhibition is 6.2% (active).
Consider `[N-]=[N+]=Nc1ccc(C(=O)CSC[C@H](NC(=O)CC[C@H](N)C(=O)O)C(=O)NCC(=O)O)cc1`, for which the inhibition was 19.5% (active).
`CN(C)CCOC(c1ccccc1)c1ccccc1`: the inhibition is 15.9% (active).
On to `Clc1ccc2nsnc2c1NC1=NCCN1`, for which the inhibition was -10.4%.
For `CN/C(=C\[N+](=O)[O-])NCCSCc1ccc(CN(C)C)o1`, the inhibition is 14.5% (active).
As to `NC1(C(=O)O)CC1`, the inhibition was 0.9% (active).
As to `C1CCC(N=C(NC23CC4CC(CC(C4)C2)C3)N2CCOCC2)CC1`, the inhibition was 8.2% (active).
With `Cc1nc2n(c(=O)c1CCN1CCC(c3noc4cc(F)ccc34)CC1)CCCC2O` (stereo unspecified), the inhibition was 0%.
To `CC(=O)CCCCn1c(=O)c2c(ncn2C)n(C)c1=O` belongs 13.8% (active); to `CC(C)(C)NCC(O)c1cc(O)cc(O)c1` (stereo unspecified), 3% (active); to `C=C1C[C@@]23CC[C@H]4[C@@](C)(CCC[C@@]4(C)C(=O)OC4OC(CO)C(O)C(O)C4O)[C@@H]2CCC1(OC1OC(CO)C(O)C(O)C1OC1OC(CO)C(O)C(O)C1O)C3` (stereo partly specified), -13.9%.
Turning to `C[C@]12CCC(=O)C=C1CC[C@@H]1[C@@H]2C(=O)C[C@@]2(C)[C@H]1CC[C@]2(O)C(=O)CO`, the inhibition is -1.4%.
Turning to `O=C(Nc1ccc([N+](=O)[O-])cc1Cl)c1cc(Cl)ccc1O`, the inhibition is 11.3% (active).
For `COc1ccc2c(c1)CCC1C2CC[C@@]2(C)C1CC[C@@H]2NCCCCCCN1C(=O)C=CC1=O` (stereo partly specified), the inhibition was 7.6% (active).
Consider `CN1C(=O)CC[C@H]1c1cccnc1`, for which the inhibition is 3.9% (active).
On to `O=c1cc(-c2ccccc2)[nH]c2nc(Cl)ccc12`, for which the inhibition is 2.9% (active).
For `CCCN(CCC)CCc1cccc2c1CC(=O)N2`, the inhibition was -8.3%.
Turning to `Nc1ncnc2c1ncn2C1CCCO1` (stereo unspecified), the inhibition was -13.6%.
Take `CC(C)NC[C@H](O)c1ccc(O)c(O)c1`: the inhibition is 38.5% (active).
As for `CCOC(=O)Nc1ccc(NCc2ccc(F)cc2)nc1N`, the inhibition was 40% (active).
As for `O=C(Nc1ccccc1)c1cc([N+](=O)[O-])ccc1Cl`, the inhibition was 35.3% (active).
For `NCCCCC(=O)O`, the inhibition was 19.4% (active).
Regarding `NOCC(=O)O`, the inhibition was 3% (active).
Take `O=C(O)Cc1c[nH]c2ccc(O)cc12`: the inhibition was 47.5% (active).
Take `NCCCCCCCCCCN`: the inhibition is 12.8% (active).
As for `COc1cc2nc(N3CCN(C(=O)C4CCCO4)CC3)nc(N)c2cc1OC` (stereo unspecified), the inhibition was 8.6% (active).
For the molecule `C[C@]12C[C@H](O)[C@H]3[C@@H](CCC4=CC(=O)CC[C@@]43C)[C@@H]1CC[C@@H]2C(=O)CO`, the inhibition is 9.4% (active).
As to `CN1C2CCCC1CC(NC(=O)c1nn(C)c3ccccc13)C2` (stereo unspecified), the inhibition is 8.4% (active).
To `O=C1CC2(CCCC2)CC(=O)N1CCCCN1CCN(c2ncccn2)CC1` belongs -6.6%.
As to `C=C[C@@]1(C)CC(=O)[C@]2(O)[C@@]3(C)[C@H](O)CCC(C)(C)[C@@H]3[C@H](O)[C@H](OC(C)=O)[C@@]2(C)O1`, the inhibition was -4.2%.
To `CC(C)C[C@H](NC(=O)C1OC1C(=O)O)C(=O)NCCCCN=C(N)N` (stereo partly specified) belongs -7.9%.
Take `CC(CCc1ccc(O)cc1)NCCc1ccc(O)c(O)c1` (stereo unspecified): the inhibition was 83.4% (active).
`O=C(O)CP(=O)(O)O`: the inhibition is 10% (active).
On to `CN1CCc2ccccc2Cc2[nH]c3ccccc3c2CC1`, for which the inhibition was 51.2% (active).
